Among the data in PubChem BioAssay (NCI) are growth values, retold here.

Common to all, as to assay: NCI-60 one-dose screen, 48 h (100 = growth as untreated, 0 = no growth, -100 = all killed)
What all share (settings): 10 µM unless noted

The test system of assay [1] is HCT-15 colon.
Assay [2] concerns HT29 colon.
For assay [3], the system named is SNB-75 CNS.
The subject of assay [4] is SNB-19 CNS.
Assay [5] concerns U251 CNS.
The test system of assay [6] is PC-3 prostate.
Assay [7] has as its system SK-MEL-5 melanoma.
The test system of assay [8] is UACC-62 melanoma.
Assay [9] has as its system LOX IMVI melanoma.
Assay [10] relates to SK-MEL-28 melanoma.

Compounds without any hit were thinned out: in the full panel of roughly 83,000, 20% have a hit.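 Values shown are percent growth following 48 h exposure of cells in 96-well plates to a single concentration of compound; below 10 was considered active.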 Values without a mark were called inactive. Active and inactive are the calls of the source.

Regarding `CC1(C)CC[C@]2(c3nnc(-c4ccncc4)o3)CC[C@]3(C)C(=CC[C@@H]4[C@@]5(C)CCC(=O)C(C)(C)[C@@H]5CC[C@]43C)[C@@H]2C1`, the growth is 71.8% in [1]; 77.5% in [2]; 88.7% in [3]; 78.7% in assay [4]; 76.9% in [5]; 47.5% in assay [6]. Moreover, the growth was 74.3% in [7], 67.3% in assay [8], 72.2% in [9] and 83.5% in assay [10].

For the molecule `O=C(N/N=C/C[C@@H]1[C@@H](/C=C/[C@@H](O)COc2cccc(Cl)c2)[C@H](O)C[C@@H]1O)c1ccncc1`, the growth was 99.3% in assay [1]; 71.1% in assay [2]; 90.5% in assay [3]; 98.1% in assay [4]; 92.9% in assay [5]; 91% in [6]. Further, the growth in assay [7] is 96.6%; in assay [8], 92.9%; in assay [9] it was 94.3%; in assay [10] it was 103%.

For the molecule `C=CCn1c(SCC(=O)Nc2ccc(C(=O)/C=C/c3cc(OC)c(OC)c(OC)c3)cc2)nnc1-c1ccc(Cl)cc1`, the growth in assay [1] was -1.47% (active); in assay [2] it was -43.1% (active); in [3] it was 20.1%; in assay [4] it was 35.2%; in assay [5], -3.31% (active); in assay [6], 28.3%. The growth in assay [7] is 9.64% (active); in [8], 22.1%; in [9], -22.4% (active); in assay [10] it was 59%.

For `NC(=O)c1ccc(C2C3=C(CCCC3=O)OC3=C2C(=O)c2ccccc2C3=O)cc1` (stereo not given), the growth in [1] was 53.8%; in assay [2], 29.7%; in assay [3], -1.57% (active); in [4], 49.6%; in assay [5], 0.896% (active); in assay [6] it was 12.3%. The growth in assay [7] is -93.9% (active); in assay [8] it was -38.8% (active); in [9], -19.3% (active); in [10], 59.6%.

Regarding `CCCn1c2cc(OCc3cn(-c4ccc(Cl)cc4)nn3)ccc2c2ccnc(C)c21`, the growth in [1] is 67.6%; in [2] it was 30.7%; in [3], 92.5%; in assay [4], 80.6%; in assay [5] it was 47.5%; in [6] it was 71.2%. In addition, the growth was 70.6% in assay [7], 74.9% in [8], 65.1% in assay [9] and 92.3% in assay [10].

In the case of `c1ccc2c3c([nH]c2c1)C(c1ccc(C2NCCc4c2[nH]c2ccccc42)cc1)NCC3` (stereo not given), the growth in [1] was -65.8% (active); in assay [2] it was -74.2% (active); in assay [3] it was -11.4% (active); in [4] it was 2.5% (active); in assay [5], -92.6% (active); in assay [6] it was 16.8%. Further, the growth in assay [7] is -92.9% (active); in assay [8] it was -69.9% (active); in [9], -94.6% (active); in [10] it was -52.8% (active).

On to `O=c1c2ccccc2oc2ccc(OCCCCCCN3CCCCCC3)cc12`, for which the growth in assay [1] is 7.65% (active); in [2], 8.09% (active); in assay [3], 88.7%; in assay [4] it was 58.3%; in [5] it was 38.9%; in assay [6] it was 34%. For the same molecule, the growth in assay [7] was -36.7% (active); in assay [8] it was -53.4% (active); in assay [9], 19.1%; in [10], 38.5%.

As to `CC(=O)c1ccc(NC(=O)CSc2nnc(-c3cc(-c4ccc(Cl)cc4)nc4ccccc34)o2)cc1`, the growth in assay [1] is 76.9%; in assay [2] it was 84.3%; in assay [3], 82.7%; in assay [4], 78%; in [5], 28.6%; in [6], 79.5%. Moreover, the growth in [7] was 90.5%; in assay [8], 95.7%; in assay [9], 46.1%; in [10], 107%.

With `Cc1ccc2nc3nc4ccc[nH]c4cc3c2c1`, the growth was 60.4% in assay [1]; 76.8% in assay [2]; 72.3% in [3]; 97.3% in assay [4]; 92.5% in assay [5]; 87.5% in [6]. Further, the growth in [7] is 71.7%; in [8], 94.3%; in [9], 97.9%; in assay [10], 116%.

For the molecule `C=C1C(=O)O[C@H]2[C@H]1CC/C(COC(=O)/C=C/c1cccnc1)=C\CC[C@@]1(C)O[C@@H]21`, the growth in assay [1] is 3.01% (active); in [2], 11.1%; in assay [3], 72.2%; in assay [4] it was 75.2%; in [5], 57.7%; in assay [6], 57.5%. The growth is 68.2% in assay [7], 41.1% in assay [8], 30.7% in assay [9] and 43.7% in [10].

Regarding `COc1ccc(-c2[nH]c3ccc(OC)cc3c2C=C(C#N)C#N)cc1`, the growth in [1] is 38.6%; in [2], 15%; in assay [3] it was 21.3%; in assay [4], 76.2%; in assay [5], 35.7%; in [6], 21.7%. The growth in assay [7] was 15.5%; in [8] it was 33.1%; in assay [9], 63%; in [10] it was 54.2%.

In the case of `Nc1cccc(C(=O)Nc2ccc3c(O)c(N=Nc4ccc(N=Nc5ccc(S(=O)(=O)O)cc5)cc4)c(S(=O)(=O)O)cc3c2)c1`, the growth in assay [1] was 108%; in assay [2], 99.1%; in assay [3], 87.9%; in assay [4], 106%; in [5] it was 109%; in assay [6], 91.9%. Further, the growth in [7] is 104%; in [8] it was 97.4%; in [9], 101%; in assay [10], 107%.

As to `CC(C)(C#N)c1cc(F)cc(C(=O)Nc2cc(Nc3ncccc3-c3ncnc4nc[nH]c34)ccc2F)c1`, the growth in assay [1] is 37.8%; in assay [2] it was 10.1%; in assay [3], 78.7%; in assay [4] it was 58%; in assay [5], 40.7%; in [6], 54.2%. The growth in assay [7] is 20.3%; in assay [8], 9.35% (active); in [9], -23.6% (active); in assay [10], 18.5%.
